This is an account of results in PubChem BioAssay (NCI).

The experiment deals with MDA-MB-468 breast. Put plainly: NCI-60 one-dose screen, 48 h (100 = growth as untreated, 0 = no growth, -100 = all killed). The following applies: 10 µM unless noted.

The panel holds about 83,000 compounds, 20% with a hit somewhere; the sample as a whole holds those more often.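 96-well plates, one dose, 48 hours. Percent growth reported; active if below 10.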 Values without a mark were called inactive. Activity calls are given as the source filed them.

In the case of `O=C(O)CCCCNC(=O)c1ccccc1`, the growth was 97.7%. With `CC(=O)Nc1ccc(/C=C2\SC(=S)N(/C=C(\C(C)=O)C(N)=O)C2=O)cc1` the figure was 108%.

Consider `C[C@@H]1C[C@H]2C(=O)O[C@@H](C)[C@H](NC(=O)[C@H](Cc3cc(F)cc(F)c3)NC(=O)Nc3ccc(C4CC4)cc3F)C(=O)N3CCC[C@H]3C(=O)N3CCCC[C@H]3C(=O)N[C@@H](C)C(=O)N2C1`, for which the growth was -16.1% (active). Turning to `CN(C)c1oc(C2OC2c2ccccc2)nc1C#N` (stereo not given), the growth was 90.3%. With `CN(C)c1ccc(/C=N/Nc2nc(N/N=C/c3ccc(N(C)C)cc3)nc(N3CCOCC3)n2)cc1` the figure was 97.8%.

In the case of `COC(=O)/C=C1\SC(=Nc2cccc(Cl)c2)N(CCc2c[nH]c3ccccc23)C1=O`, the growth is 54.4%. `O=C(CCc1nnco1)c1nc2ccc([N+](=O)[O-])cc2[nH]1`: the growth was 113%.

On to `CC(=O)C1CCCCC1`, for which the growth was 102%.

Take `CC(=O)NC(C)(C)C(=O)N1CCC[C@H]1C(=O)NC(C)(C)C(=O)N[C@@H](C)C(=O)NC(C)(C)C(=O)NC(C)(C)C(=O)N[C@@H](CCC(N)=O)C(=O)NC(C)(C)C(=O)N[C@H](C(=O)NC(C)(C)C(=O)NCC(=O)N[C@@H](CC(C)C)C(=O)NC(C)(C)C(=O)N1CCC[C@H]1C(=O)N[C@H](C(=O)NC(C)(C)C(=O)NC(C)(C)C(=O)N[C@@H](CCC(N)=O)C(=O)N[C@@H](CCC(N)=O)C(=O)N[C@H](CO)Cc1ccccc1)C(C)C)C(C)C`: the growth was -1.54% [4.25 µM] (active). As to `O=C1c2ccccc2C(=O)c2c1ccc(C(Br)Br)c2Cl`, the growth was -12.6% (active). Under `COc1ccc(C2C(C#N)=C(N)Oc3c2sc2ccc(C)cc32)cc1` (stereo not given) stands -13.2% (active); under `CN(C)CC(O)c1ccc2cc(Br)c3ccccc3c2c1` (stereo not given), -0.132% (active); under `COc1ccc(-c2[nH]c3ccccc3c2C=C(C#N)C#N)cc1`, -19.8% (active).

In the case of `CCOC(=O)c1c(CN2CCN(C)CC2)nc2ccc(Cl)cc2c1-c1ccccc1`, the growth was 63.7%. For `O=C(Cc1ccccc1Nc1c(Cl)cccc1Cl)NN1C(=O)/C(=C/c2ccc(Br)cc2)SC1=S`, the growth was 97%.

`Cc1cc2c(-c3nc4ccccn4c3N)c(O)c(O)cc2c(O)c1-c1c(C)cc2c(-c3nc4ccccn4c3N)c(O)c(O)cc2c1O`: the growth was -2.1% (active). Consider `COc1ccc(-c2nc3cc(Cl)c(Cl)cc3n2CC(=O)N=Nc2c(O)[nH]c3ccccc23)cc1`, for which the growth is 60.6%.

Take `COc1ccc(Br)c2c1C(=O)CC2`: the growth is 107%. For `Oc1c(Cl)cc(Cl)c(Cl)c1Cc1c(O)c(Cl)cc(Cl)c1Cl`, the growth was 4.35% (active).

Consider `COc1cccc(NC(=O)c2sc3nc(C)c(C(C)=O)cc3c2N)c1`, for which the growth is -14.8% (active). Under `COc1cc(OC)c(/C=C/C(=O)c2c(OC)cc(OC)cc2OC)c(OC)c1` stands 14%; under `CC(=S)NC(=O)C(=O)/C=C1/NC(=O)C(=O)S1`, 102%.

As for `COc1ccc(C(=O)NC(=O)Nc2ccc3c(c2)NC(=O)/C3=C\c2[nH]c(C)c(CCC(=O)O)c2C)c(F)c1`, the growth is 59.7%. Under `C=C(C)[C@@H]1CC[C@]2(C(=O)NCCNCCN)CC[C@]3(C)[C@H](CC[C@@H]4[C@@]5(C)C/C(=C/c6ccncc6)C(=O)C(C)(C)[C@@H]5CC[C@]43C)[C@@H]12` stands 80.3%; under `CCN(CC)CC(=O)Nc1cccc(C(=O)OC(C)C)c1`, 115%; under `COc1ccc(Nc2ncnc3c2sc2nc(C)cc(C)c23)cc1`, 95.1%. Under `Cc1c2c(cc[n+]1Cc1ccccc1)c1ccc(OCc3ccccc3)cc1n2Cc1ccccc1` stands -42.3% (active); under `O=NN(Cc1cccnc1)C(=O)NC1CCCCC1`, 104%; under `N#C/C(=C\c1ccc(Br)cc1)n1nnc2ccc(F)cc21`, -9.09% (active).

In the case of `COc1ccc(/C(=C\c2ccccc2)C(=O)O)cc1OC`, the growth is 93.2%. With `COc1ccc(-c2[nH]ncc2/C=C/c2cc(C(F)(F)F)[nH]c(=O)n2)cc1` the figure was 96.1%; with `CC(=O)OCC1OC(OC2=C(CC=C(Cl)Cl)C(=O)c3ccccc3C2=O)C(OC(C)=O)C(OC(C)=O)C1OC(C)=O` (stereo not given), -61.7% (active); with `C=CC(=O)N1CCC[C@H](n2c(=O)n(-c3ccc(Oc4ccccc4)cc3)c3c(N)ncnc32)C1`, 0.223% (active). In the case of `O=C1C=CC(=O)N1c1ccc2c(c1)Cc1cc(F)ccc1-2`, the growth is 92.6%. On to `CCCN(CCC)CCCNC(=O)c1cc2c(-c3ccc(OC)c(OC)c3)nn(C)c2s1`, for which the growth was 39%. With `Cc1cc(C)c(O)c(CNCCCCCCNCc2cc(C)cc(C)c2O)c1` the figure was -72.2% (active). For `CCOC(=O)c1ccncc1`, the growth is 89.1%. Consider `O=[N+]([O-])c1ccc(N=Nc2c(O)c(N=Nc3cc([N+](=O)[O-])cc([N+](=O)[O-])c3O)cc(N=Nc3cc(S(=O)(=O)O)cc4cc(S(=O)(=O)O)cc(O)c34)c2O)cc1`, for which the growth was 100%. Take `COc1ccc2c(c1OC)C(=O)O[C@@H]2[C@H]1c2c(c(C#CC#Cc3ccc(F)c(F)c3)c3c(c2OC)OCO3)CCN1C`: the growth is 72.4%.

`COc1ccc(C(=O)C[C@]2(O)C(=O)Nc3c(Cl)ccc(Cl)c32)cc1`: the growth was -7.27% (active). For `NC(=O)/C=C/C(=O)c1c(Cl)cccc1Cl`, the growth is -83.5% (active). With `c1ccc(-c2c(-c3ccccc3)[n+](Cc3ccc4ccccc4c3)c(-c3ccccc3)n2Cc2ccc3ccccc3c2)cc1` the figure was -76.4% (active); with `C/C=C(/C(=O)NC(N)=O)C(C)C`, 117%; with `Cc1nc2sc(C(=O)Nc3cccc4ccccc34)c(N)c2cc1C(O)c1ccccc1` (stereo not given), 18.1%. `O=C(O)c1cn(C2CC2)c2cc(N3CCN(C(=O)Nc4nc(-c5ccccc5)cs4)CC3)c(F)cc2c1=O`: the growth was 27.1%. In the case of `Cn1c(=O)cc2c3c(c(NCCCO)ccc31)C(=O)c1ccccc1-2`, the growth is 39.8%. For the molecule `CCCCc1nc(Cl)c(C2CC(c3ccc(S(N)(=O)=O)cc3)=NN2c2cc(Cl)cc(Cl)c2)[nH]1` (stereo not given), the growth is 22.1%.

In the case of `CCNCCNc1cc(-c2ccc(C(F)(F)F)cc2)c(C#N)c2nc3cc(Cl)c(Cl)cc3n12`, the growth is -82% (active). Under `CC(C)C1=C[C@@]23CC[C@@H]4[C@](C)(CCC[C@@]4(C)C(=O)N4CCCNCC4)[C@H]2C[C@@H]1[C@H]1C(=O)CCC(=O)[C@H]13` stands 101%; under `O=S(=O)(NCCCNc1nccc(-c2c(-c3ccc(F)c(O)c3)nc3occn23)n1)c1ccccc1`, 94.8%. In the case of `CC1O[C@@H](OC2[C@H](OC(=O)/C=C/c3ccc(O)c(O)c3)C(COC3O[C@H](C)C(O)C(O)[C@@H]3O)O[C@@H](OCCc3ccc(O)c(O)c3)[C@H]2O)[C@@H](O)C(O)[C@H]1O` (stereo not given in full), the growth is 106%. With `Cn1ccnc1C(=O)/C=C/c1ccc(CNC(=O)c2ccc(F)cc2)cc1`, the growth is -29.1% (active).

With `N#Cc1ccc(-c2ccc(-c3cccs3)o2)cc1F`, the growth is 6.91% (active). Turning to `C[C@H]1c2ccccc2CN1CCCOc1cc2c(cc1OCC1CC1)C1(CCCC1)C(N)=N2`, the growth is 29.2%. In the case of `Cc1ccc(Cc2c(C=O)nc(N)[nH]c2=O)c2ccccc12`, the growth is 106%.

Turning to `CC(C)=CCC[C@](C)(O)[C@H]1CC[C@]2(C)[C@@H]1CC[C@@H]1[C@@]3(C)C/C(=C/c4ccc(Br)cc4)C(=O)C(C)(C)[C@@H]3CC[C@]12C`, the growth is 83.7%. As to `Cc1cc2c(C)c3cc(C)c(N)cc3nc2cc1N`, the growth was -5.78% (active). In the case of `COc1ccc2[nH]c(C(=O)OCc3ccc4cccc(O)c4n3)cc2c1`, the growth was -70.8% (active).

On to `COc1cc(/C=N/n2cnc3oc(-c4ccccc4)cc3c2=N)cc(CN2CCOCC2)c1O`, for which the growth was 83.2%. As to `N#C/C(=C\c1ccc(-c2ccc(Cl)c(Cl)c2)o1)c1nc(-c2ccco2)cs1`, the growth is -38.2% (active). With `CCCCCCN1C(=O)CN=C1Nc1ccc2cc3ccc(NC4=NCC(=O)N4CCCCCC)cc3nc2c1`, the growth is 3.94% (active). As for `C#Cc1cccc(NC(=O)Nc2ccc(NC(=O)CCl)cc2)c1`, the growth was -53.7% [8.25 µM] (active). With `CC(=O)Nc1ccc(CC[C@H]2CCC/C=C/[C@@H]3C[C@H](O)C[C@H]3[C@H](O)/C=C/C(=O)O2)cc1` the figure was -23.5% (active); with `Clc1cccc(/C=N/Nc2nc(N/N=C/c3cccc(Cl)c3)nc(N3CCOCC3)n2)c1`, 30.8%; with `COc1ccc(-c2nc(S(=O)(=O)c3ccccc3)c(S(=O)CC(=O)N3CCC(C)CC3)o2)cc1` (stereo not given), -15% (active).

`O=C(O)c1ccc(Cl)cc1Nc1ccc(F)cc1`: the growth is 27.9%. With `CN(C)c1ccc(-c2c(NC(C)(C)C)nc3c(OCCc4ccccc4)cccn23)cc1`, the growth was -19.6% (active). Take `O=[N+]([O-])c1cc(S(=O)(=O)Nc2ccccc2)ccc1Cl`: the growth was -33.4% (active). Regarding `Oc1ccc(-c2nc(-c3ccc4oc5ccc(-c6[nH]c(-c7ccc(O)cc7)nc6-c6ccccc6)cc5c4c3)c(-c3ccccc3)[nH]2)cc1`, the growth is 6.14% (active). Under `CC[C@H](C)[C@H](NC(=O)[C@H](CCCCN)NC(=O)[C@H](CCCCN)NC(=O)[C@@H](NC(=O)[C@@H](NC(=O)[C@@H](N)Cc1cnc[nH]1)[C@@H](C)CC)[C@@H](C)CC)C(=O)N[C@@H](CCCNC(=N)N)C(=O)N[C@H](C(=O)N[C@@H](Cc1c[nH]c2ccccc12)C(=O)N[C@@H](Cc1ccc(O)cc1)C(=O)N[C@@H](CCCNC(=N)N)C(=O)N[C@@H](CCCCN)C(=O)N[C@@H](C)C(=O)N[C@@H](Cc1c[nH]c2ccccc12)C(=O)N[C@@H](Cc1cnc[nH]1)C(=O)N[C@H](C(=O)N[C@@H](CC(C)C)C(=O)NCC(=O)N[C@@H](CCCCN)C(=O)N[C@H](C(N)=O)C(C)C)C(C)C)[C@@H](C)O` stands 59.2%.
